# Measured values reported in PubChem BioAssay (NCI).
# Values joined by “and” are separate entries in the source; they are usually repeats but may differ in a detail not shown here. Equal entries are not always repeated. About 83,000 compounds went through this panel and 20% of them were active in at least one assay; those are over-represented in the sample as a whole.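 The endpoint reported here, percent growth, reads 100 for growth as untreated, 0 for no net growth and -100 for all cells dead.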 A structure can be active in one record and inactive in another. Active and inactive are the calls of the source. The calls were made as follows: active = growth percent below 10; inactive = the rest.
# Tested on: HT29 colon
# Experiment: NCI-60 one-dose screen, 48 h (100 = growth as untreated, 0 = no growth, -100 = all killed)
# Conditions: 10 µM
row,Structure (SMILES),growth
1,Cc1cc(N(CCOS(C)(=O)=O)CCOS(C)(=O)=O)ccc1C=Nc1ccc(-c2nc(Cc3ccccc3)sc2C)cc1,46.2% (inactive)
2,O=[N+]([O-])c1cc[n+]([O-])cc1,105% (inactive)
3,C#CCN(Cc1ccc2nc(N)[nH]c(=O)c2c1)c1ccc(C(=O)NC(CCC(=O)O)C(=O)O)cc1 (stereo unspecified),62.5% (inactive)
4,CN(C)CCOC1(Cc2ccc(Cl)cc2Cl)CCC(C(C)(C)C)CC1 (stereo unspecified),-37.7% (active) and -58.6% (active)
5,COc1ccc(C(=O)C(CN(C)C)CN(C)C)cc1,-77.3% (active)
6,CC1=CC(=C(c2ccc(N)cc2)c2ccc(N)cc2)C=CC1=N,6.75% (active) and 10.4% (inactive)
7,Cc1ccc(Sc2ccccc2N)cc1,26.1% (inactive)
8,C=C1C(=O)OC2CC1C(OC(C)=O)C/C(C)=C/CC/C(C)=C\CCC2(C)O (stereo unspecified),-45.1% (active)

# Tested on: SNB-75 CNS
# Experiment: as above
# Conditions: 10 µM
row,Structure (SMILES),growth
1,Cc1cc(N(CCOS(C)(=O)=O)CCOS(C)(=O)=O)ccc1C=Nc1ccc(-c2nc(Cc3ccccc3)sc2C)cc1,-1.26% (active)
2,C#CCN(Cc1ccc2nc(N)[nH]c(=O)c2c1)c1ccc(C(=O)NC(CCC(=O)O)C(=O)O)cc1 (stereo unspecified),86.5% (inactive)
3,CN(C)CCOC1(Cc2ccc(Cl)cc2Cl)CCC(C(C)(C)C)CC1 (stereo unspecified),47.1% (inactive) and 44.2% (inactive)
4,COc1ccc(C(=O)C(CN(C)C)CN(C)C)cc1,76.4% (inactive)
5,CC1=CC(=C(c2ccc(N)cc2)c2ccc(N)cc2)C=CC1=N,-1.98% (active) and 23.7% (inactive)
6,Cc1ccc(Sc2ccccc2N)cc1,122% (inactive)
7,C=C1C(=O)OC2CC1C(OC(C)=O)C/C(C)=C/CC/C(C)=C\CCC2(C)O (stereo unspecified),19.8% (inactive)

# Tested on: SNB-19 CNS
# Experiment: as above
# Conditions: 10 µM
row,Structure (SMILES),growth
1,Cc1cc(N(CCOS(C)(=O)=O)CCOS(C)(=O)=O)ccc1C=Nc1ccc(-c2nc(Cc3ccccc3)sc2C)cc1,39.5% (inactive)
2,O=[N+]([O-])c1cc[n+]([O-])cc1,88.5% (inactive)
3,CN(C)CCOC1(Cc2ccc(Cl)cc2Cl)CCC(C(C)(C)C)CC1 (stereo unspecified),15.5% (inactive) and -25.9% (active)
4,COc1ccc(C(=O)C(CN(C)C)CN(C)C)cc1,103% (inactive)
5,CC1=CC(=C(c2ccc(N)cc2)c2ccc(N)cc2)C=CC1=N,17.9% (inactive) and 21.6% (inactive)
6,Cc1ccc(Sc2ccccc2N)cc1,95.6% (inactive)
7,C=C1C(=O)OC2CC1C(OC(C)=O)C/C(C)=C/CC/C(C)=C\CCC2(C)O (stereo unspecified),51.6% (inactive)

# Tested on: U251 CNS
# Experiment: as above
# Conditions: 10 µM
row,Structure (SMILES),growth
1,Cc1cc(N(CCOS(C)(=O)=O)CCOS(C)(=O)=O)ccc1C=Nc1ccc(-c2nc(Cc3ccccc3)sc2C)cc1,43.2% (inactive)
2,O=[N+]([O-])c1cc[n+]([O-])cc1,111% (inactive)
3,C#CCN(Cc1ccc2nc(N)[nH]c(=O)c2c1)c1ccc(C(=O)NC(CCC(=O)O)C(=O)O)cc1 (stereo unspecified),89.2% (inactive)
4,CN(C)CCOC1(Cc2ccc(Cl)cc2Cl)CCC(C(C)(C)C)CC1 (stereo unspecified),-95.2% (active) and -100% (active)
5,COc1ccc(C(=O)C(CN(C)C)CN(C)C)cc1,102% (inactive)
6,CC1=CC(=C(c2ccc(N)cc2)c2ccc(N)cc2)C=CC1=N,17.4% (inactive) and 10.6% (inactive)
7,Cc1ccc(Sc2ccccc2N)cc1,84.3% (inactive)
8,C=C1C(=O)OC2CC1C(OC(C)=O)C/C(C)=C/CC/C(C)=C\CCC2(C)O (stereo unspecified),33.3% (inactive)

# Tested on: PC-3 prostate
# Experiment: as above
# Conditions: 10 µM
row,Structure (SMILES),growth
1,Cc1cc(N(CCOS(C)(=O)=O)CCOS(C)(=O)=O)ccc1C=Nc1ccc(-c2nc(Cc3ccccc3)sc2C)cc1,55% (inactive)
2,O=[N+]([O-])c1cc[n+]([O-])cc1,101% (inactive)
3,C#CCN(Cc1ccc2nc(N)[nH]c(=O)c2c1)c1ccc(C(=O)NC(CCC(=O)O)C(=O)O)cc1 (stereo unspecified),64.6% (inactive)
4,CN(C)CCOC1(Cc2ccc(Cl)cc2Cl)CCC(C(C)(C)C)CC1 (stereo unspecified),40.8% (inactive) and 35.7% (inactive)
5,COc1ccc(C(=O)C(CN(C)C)CN(C)C)cc1,89.6% (inactive)
6,CC1=CC(=C(c2ccc(N)cc2)c2ccc(N)cc2)C=CC1=N,9.47% (active) and 18.5% (inactive)
7,Cc1ccc(Sc2ccccc2N)cc1,74.4% (inactive)
8,C=C1C(=O)OC2CC1C(OC(C)=O)C/C(C)=C/CC/C(C)=C\CCC2(C)O (stereo unspecified),18.3% (inactive)

# Tested on: SK-MEL-5 melanoma
# Experiment: as above
# Conditions: 10 µM
row,Structure (SMILES),growth
1,Cc1cc(N(CCOS(C)(=O)=O)CCOS(C)(=O)=O)ccc1C=Nc1ccc(-c2nc(Cc3ccccc3)sc2C)cc1,45.2% (inactive)
2,O=[N+]([O-])c1cc[n+]([O-])cc1,95% (inactive)
3,C#CCN(Cc1ccc2nc(N)[nH]c(=O)c2c1)c1ccc(C(=O)NC(CCC(=O)O)C(=O)O)cc1 (stereo unspecified),100% (inactive)
4,CN(C)CCOC1(Cc2ccc(Cl)cc2Cl)CCC(C(C)(C)C)CC1 (stereo unspecified),10.2% (inactive) and -63.9% (active)
5,COc1ccc(C(=O)C(CN(C)C)CN(C)C)cc1,101% (inactive)
6,CC1=CC(=C(c2ccc(N)cc2)c2ccc(N)cc2)C=CC1=N,-37.3% (active) and -25.8% (active)
7,Cc1ccc(Sc2ccccc2N)cc1,91.8% (inactive)
8,C=C1C(=O)OC2CC1C(OC(C)=O)C/C(C)=C/CC/C(C)=C\CCC2(C)O (stereo unspecified),55.8% (inactive)
